Experiment [1] is described as follows: Human pregnane X receptor (PXR) small molecule agonists, qHTS cell viability counter screen (AID 1346977). Further: nearly all actives have a fitted effect of over 50% in size. Further: potency means the concentration at half of the fitted maximal effect. The procedure, abridged:
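HepG2 cells stably carrying the PXR-Luc reporter are cultured with 5% charcoal-stripped FBS and treated with compounds for 24hr. CellTiter-Fluor is added at 23hr and fluorescence is read after 1hr.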
In general terms: qHTS replaces the single test concentration by a dilution series.

A short description of experiment [2]: Caspase-3/7 induction in HepG2 cells by small molecules, qHTS assay (AID 1346978). Further: nearly all actives have a fitted effect of over 15% in size. Further: potency means the concentration at half of the fitted maximal effect. The procedure, abridged: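 Wild-type HepG2 cells, 2,000/well, settled 5 hr at 37 C and 5% CO2, then compound-treated for 17 hr; caspase-3/7 activity read by luminescent Caspase-Glo 3/7 after 30 min at room temperature.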
Experiment [3] is described as follows: Caspase-3/7 induction in CHO-K1 cells by small molecules, qHTS cell viability counter screen (AID 1346979). Further: nearly all actives have a fitted effect of over 35% in size. Further: potency means the concentration at half of the fitted maximal effect. The procedure, abridged:
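Seeding: 1,500 CHO-K1 cells/well. Rest: 5hr, 37C. Treatment: compounds in DMSO, 16hr. Read: CellTiter-Fluor, 1hr, fluorescence.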

Experiment [4] in a line: Caspase-3/7 induction in CHO-K1 cells by small molecules, qHTS assay (AID 1346980). Further: nearly all actives have a fitted effect of over 15% in size. Further: potency means the concentration at half of the fitted maximal effect. In outline:
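Wild-type CHO-K1 cells exposed to compounds for 17hr at 37 C, 5% CO2. Caspase-3/7 activity then measured by Caspase-Glo 3/7 luminescence after 30min at room temperature.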

The nature of experiment [5]: Caspase-3/7 induction in HepG2 cells by small molecules, qHTS cell viability counter screen (AID 1346981). Further: nearly all actives have a fitted effect of over 30% in size. Further: potency means the concentration at half of the fitted maximal effect. The procedure, abridged: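 Steps: seed 2,000 HepG2 cells per well; incubate 5 hr at 37 C; pin-add compounds in DMSO; incubate 16 hr; add CellTiter-Fluor; after 1 hr at 37 C and 5% CO2, read fluorescence.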
In experiment [6] the target is Nuclear receptor subfamily 1 group I member 2 (Homo sapiens) (UniProt O75469). Nature of the experiment: Human pregnane X receptor (PXR) small molecule agonists, qHTS assay (AID 1346982). Further: nearly all actives have a fitted effect of over 35% in size. Further: potency means the concentration at half of the fitted maximal effect. The procedure, abridged: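 Agonist mode qHTS: PXR-Luc HepG2 cells plated 5 hr before DMSO-dissolved compounds were pinned in, cultured 24 hr at 37 C, 5% CO2; ONE-Glo luminescence readout.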
Chain of Nuclear receptor subfamily 1 group I member 2 (Homo sapiens) (O75469 whole entry, looked up): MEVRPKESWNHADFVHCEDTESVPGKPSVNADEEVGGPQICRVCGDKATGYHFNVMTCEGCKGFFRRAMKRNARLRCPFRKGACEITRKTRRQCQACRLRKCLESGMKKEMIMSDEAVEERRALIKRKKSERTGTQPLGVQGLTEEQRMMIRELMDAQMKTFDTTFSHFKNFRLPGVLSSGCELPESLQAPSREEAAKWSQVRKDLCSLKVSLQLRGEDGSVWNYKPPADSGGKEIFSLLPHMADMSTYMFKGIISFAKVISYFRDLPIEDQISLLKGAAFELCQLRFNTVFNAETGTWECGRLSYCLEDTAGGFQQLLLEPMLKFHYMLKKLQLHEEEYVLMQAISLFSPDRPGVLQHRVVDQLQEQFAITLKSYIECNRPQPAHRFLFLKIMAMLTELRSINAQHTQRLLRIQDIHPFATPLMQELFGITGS

Experiment [7] concerns the target Acetylcholinesterase (Homo sapiens) (UniProt P22303). Put plainly: Acetylcholinesterase (AChE) small molecule antagonists: colormetric cell-based qHTS assay (AID 1347395; calls by dose curve; further: nearly all actives have a fitted effect of over 30% in size; further: potency means the concentration at half of the fitted maximal effect). In outline:
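Quantitative HTS in attached SH-SY5Y cells: 30 min compound exposure, then 90 min with acetylthiocholine and DTNB at 37 C; colour from thiocholine reports AChE activity.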

For experiment [8] the target is unchanged. Nature of the experiment: Acetylcholinesterase (AChE) small molecule antagonists: enzyme-based qHTS assay (AID 1347397; calls by dose curve; further: nearly all actives have a fitted effect of over 55% in size). Particulars: Potency: AChE enzyme activity inhibition. In outline: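 Recombinant human AChE (50 mU/mL) preincubated with compound 30 min at room temperature; acetylthiocholine plus DTNB then added, and thiocholine formation read colorimetrically after 10 min at room temperature. DMSO served as vehicle control.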

For experiment [9] the target is unchanged. Nature of the experiment: Acetylcholinesterase (AChE) small molecule antagonists: fluorescence cell-based qHTS assay (AID 1347398; calls by dose curve; further: nearly all actives have a fitted effect of over 50% in size; further: potency means the concentration at half of the fitted maximal effect). Particulars: Potency: AChE activity. In outline: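 SH-SY5Y cells (2000/well), attached overnight, incubated with compound 30 min at 37 C. Acetylthiocholine plus Thiolite Green then added for 40 min at room temperature. Thiocholine fluorescence (Ex/Em 490/520 nm) reports cellular AChE activity.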

The target is the same in experiment [10]. Put plainly: Acetylcholinesterase (AChE) small molecule antagonists: enzyme-based qHTS assay with human liver microsomes (AID 1347399; calls by dose curve; further: nearly all actives have a fitted effect of over 60% in size). Particulars: Potency: qHTS inhibition. In outline: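 Recombinant human AChE (50 mU/mL in the enzyme mix) and human liver microsomes (0.25 mg/mL final) were preincubated with compound and NADPH (0.25 mg/mL final) for 30 min at 37 C. Acetylthiocholine/DTNB was then added; thiocholine was read colorimetrically after 10 min at room temperature.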

The target of experiment [11] is Cytochrome P450 2D6 (Homo sapiens) (UniProt P10635). Nature of the experiment: Cytochrome P450 Family 2 Subfamily D Member 6 (CYP2D6) small molecule antagonists: luciferase reporter qHTS assay (AID 1671196). Further: nearly all actives have a fitted effect of over 50% in size. Further: potency means the concentration at half of the fitted maximal effect. The procedure, abridged:
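P450-Glo format: CYP2D6 converts a proluciferin substrate to luciferin in an NADPH-driven reaction lasting 1 h at room temperature. Light output, proportional to CYP2D6 activity, reflects interference by test chemicals.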
For orientation: In a reporter assay the amount or activity of a reporter protein is the signal.

Experiment [12] concerns the target Cytochrome P450 2C19 (Homo sapiens) (UniProt P33261). Put plainly: Cytochrome P450 Family 2 Subfamily C Member 19 (CYP2C19) small molecule antagonists: luciferase reporter qHTS assay (AID 1671197). Further: nearly all actives have a fitted effect of over 65% in size. Further: potency means the concentration at half of the fitted maximal effect. The procedure, abridged:
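Light output is proportional to CYP2C19 activity: proluciferin substrate is converted to luciferin, then detected by a luciferin detection reagent that also stops the 1 h, 37C NADPH-driven reaction. Ketoconazole serves as positive control.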

Experiment [13] concerns the target Cytochrome P450 2C9 (Homo sapiens) (UniProt P11712). Nature of the experiment: Cytochrome P450 Family 2 Subfamily C Member 9 (CYP2C9) small molecule antagonists: luciferase reporter qHTS assay (AID 1671198). Further: nearly all actives have a fitted effect of over 50% in size. Further: potency means the concentration at half of the fitted maximal effect. The procedure, abridged: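 P450-Glo proluciferin substrate with CYP2C9 enzyme; 10 min RT preincubation, then NADPH regeneration 1 h at 37C; luciferin detection reagent 20 min RT, luminescence in relative luminescence units.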

In experiment [14] the target is Cytochrome P450 1A2 (Homo sapiens) (UniProt P05177). Nature of the experiment: Cytochrome P450 Family 1 Subfamily A Member 2 (CYP1A2) small molecule antagonists: luciferase reporter qHTS assay (AID 1671199). Further: nearly all actives have a fitted effect of over 50% in size. Further: potency means the concentration at half of the fitted maximal effect. In outline:
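Inhibition of CYP1A2 conversion of proluciferin to luciferin, detected by luminescence. Reaction run 1 h at room temperature with NADPH regeneration after brief compound preincubation.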

Experiment [15] addresses Voltage-gated inwardly rectifying potassium channel KCNH2 (Homo sapiens) (UniProt Q12809). Put plainly: Human Ether-a-go-go-Related Gene (hERG) channel small molecule antagonists: fluorescence cell-based qHTS assay (AID 1671200). Further: nearly all actives have a fitted effect of over 50% in size. Further: potency means the concentration at half of the fitted maximal effect. The procedure, abridged: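 First, 1000 cells per well are seeded and cultured overnight at 37 C. Next, FluxOR II dye is loaded for 1 h at room temperature, protected from light. After 10 more minutes, stimulus is added and fluorescence is read.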

In experiment [16] the target is Nuclear receptor subfamily 1 group I member 2 (Rattus norvegicus) (UniProt Q9R1A7). Put plainly: Rat pregnane X receptor (rPXR) activation by small molecules, qHTS assay (AID 1346983). Further: nearly all actives have a fitted effect of over 20% in size. Particulars: rPXR luciferase reporter cells, One-Glo luminescence, 24 h; max activation: stronger effect = higher value. In outline:
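Cell-based rPXR activation assay: rPXR cells, 2,000 per well, rested 5hr at 37 C, then exposed to compounds in DMSO for 24 hr at 37 C. Luciferase activity read by One-Glo luminescence after 30 min at room temperature.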

Experiment [17] deals with Nuclear receptor subfamily 1 group I member 2 (Homo sapiens) (UniProt O75469). Nature of the experiment: CYP3A4 induction through human pregnane X receptor (PXR) by small molecules, qHTS assay (AID 1346984). Further: nearly all actives have a fitted effect of over 40% in size. The procedure, abridged:
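Steps: seed DPX-2 cells, 5 hr at 37C; pin-transfer compounds; 24 hr at 37C; add Luciferin-IPA (3uM final), 3 hr at 37C; add One-Glo, 30 min RT; read luminescence.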

Experiment [18] addresses Cytochrome P450 3A4 (Homo sapiens) (UniProt P08684). Nature of the experiment: Cytochrome P450 Family 3 Subfamily A Member 4 (CYP3A4) small molecule antagonists: luciferase reporter qHTS assay (AID 1671201). Further: nearly all actives have a fitted effect of over 50% in size. Further: potency means the concentration at half of the fitted maximal effect. In outline: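 Enzyme and proluciferin substrate are mixed with test chemicals for 10 min, then NADPH regeneration system drives turnover for 1 h at room temperature. A detection reagent halts the reaction; luminescence after 20 min gives relative activity.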

Values joined by “and” are separate entries in the source; they are usually repeats but may differ in a detail not shown here. Identical values can stand only once. Records with an inconclusive call do not appear. More than one record can exist for a structure, and the calls need not agree. Active and inactive are the calls of the source. Unless noted, the call rests on the fitted dose curve; in most records, active means well fitted curve in the direction sought with a large enough effect in the repeat runs; inconclusive means weak or mixed curves; inactive means no such curve, though single readings can be large; an effect the other way counts as inactive or inconclusive.
On the % scale 0 is the no-effect control and ±100 the full control effect.

Chain of Voltage-gated inwardly rectifying potassium channel KCNH2 (Homo sapiens) (Q12809 whole entry, looked up): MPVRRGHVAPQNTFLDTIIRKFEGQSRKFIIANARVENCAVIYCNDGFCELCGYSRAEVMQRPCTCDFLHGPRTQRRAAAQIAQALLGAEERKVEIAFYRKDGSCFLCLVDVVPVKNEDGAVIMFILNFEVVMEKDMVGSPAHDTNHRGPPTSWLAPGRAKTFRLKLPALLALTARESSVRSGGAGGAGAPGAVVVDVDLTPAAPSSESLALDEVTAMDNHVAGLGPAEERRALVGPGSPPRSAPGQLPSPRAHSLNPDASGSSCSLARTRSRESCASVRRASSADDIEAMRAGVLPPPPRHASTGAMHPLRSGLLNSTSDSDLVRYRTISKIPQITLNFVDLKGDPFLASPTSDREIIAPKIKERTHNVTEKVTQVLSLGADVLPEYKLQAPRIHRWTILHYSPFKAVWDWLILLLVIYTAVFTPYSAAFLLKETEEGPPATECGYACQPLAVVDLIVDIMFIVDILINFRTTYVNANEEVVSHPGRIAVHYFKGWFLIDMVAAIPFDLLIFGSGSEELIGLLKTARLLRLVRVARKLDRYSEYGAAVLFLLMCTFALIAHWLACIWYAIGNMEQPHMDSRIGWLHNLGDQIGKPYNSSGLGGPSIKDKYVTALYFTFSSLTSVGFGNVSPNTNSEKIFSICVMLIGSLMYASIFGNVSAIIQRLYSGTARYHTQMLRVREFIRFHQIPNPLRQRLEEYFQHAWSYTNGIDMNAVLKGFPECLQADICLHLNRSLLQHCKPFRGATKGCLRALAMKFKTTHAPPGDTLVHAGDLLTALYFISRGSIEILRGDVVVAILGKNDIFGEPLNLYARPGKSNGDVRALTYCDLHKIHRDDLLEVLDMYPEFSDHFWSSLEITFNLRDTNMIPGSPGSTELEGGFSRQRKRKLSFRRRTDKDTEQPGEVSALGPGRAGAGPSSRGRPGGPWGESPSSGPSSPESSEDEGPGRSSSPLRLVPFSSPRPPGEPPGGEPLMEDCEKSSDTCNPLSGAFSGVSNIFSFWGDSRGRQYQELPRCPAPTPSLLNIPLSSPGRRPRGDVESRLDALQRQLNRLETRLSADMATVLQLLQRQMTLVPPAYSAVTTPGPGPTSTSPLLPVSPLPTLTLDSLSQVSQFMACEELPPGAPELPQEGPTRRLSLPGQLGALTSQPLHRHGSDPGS
Chain of Acetylcholinesterase (Homo sapiens) (P22303 whole entry, looked up): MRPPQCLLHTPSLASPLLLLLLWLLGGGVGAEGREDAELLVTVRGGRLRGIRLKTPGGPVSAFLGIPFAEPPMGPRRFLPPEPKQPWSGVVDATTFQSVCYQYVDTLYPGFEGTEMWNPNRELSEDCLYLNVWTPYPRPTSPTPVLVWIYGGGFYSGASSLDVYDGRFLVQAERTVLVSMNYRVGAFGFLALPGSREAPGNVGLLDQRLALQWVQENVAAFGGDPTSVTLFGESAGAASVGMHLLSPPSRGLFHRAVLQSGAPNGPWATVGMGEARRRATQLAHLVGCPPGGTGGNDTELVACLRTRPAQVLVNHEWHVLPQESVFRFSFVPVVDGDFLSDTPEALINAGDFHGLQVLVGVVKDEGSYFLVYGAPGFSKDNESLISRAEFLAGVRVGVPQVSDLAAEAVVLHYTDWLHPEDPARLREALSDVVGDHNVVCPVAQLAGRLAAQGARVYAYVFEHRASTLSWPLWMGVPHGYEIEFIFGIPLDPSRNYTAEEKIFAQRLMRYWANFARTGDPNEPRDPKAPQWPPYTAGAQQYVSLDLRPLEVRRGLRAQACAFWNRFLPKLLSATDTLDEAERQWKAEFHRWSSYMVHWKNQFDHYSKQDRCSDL
Chain of Cytochrome P450 2C9 (Homo sapiens) (P11712 whole entry, looked up): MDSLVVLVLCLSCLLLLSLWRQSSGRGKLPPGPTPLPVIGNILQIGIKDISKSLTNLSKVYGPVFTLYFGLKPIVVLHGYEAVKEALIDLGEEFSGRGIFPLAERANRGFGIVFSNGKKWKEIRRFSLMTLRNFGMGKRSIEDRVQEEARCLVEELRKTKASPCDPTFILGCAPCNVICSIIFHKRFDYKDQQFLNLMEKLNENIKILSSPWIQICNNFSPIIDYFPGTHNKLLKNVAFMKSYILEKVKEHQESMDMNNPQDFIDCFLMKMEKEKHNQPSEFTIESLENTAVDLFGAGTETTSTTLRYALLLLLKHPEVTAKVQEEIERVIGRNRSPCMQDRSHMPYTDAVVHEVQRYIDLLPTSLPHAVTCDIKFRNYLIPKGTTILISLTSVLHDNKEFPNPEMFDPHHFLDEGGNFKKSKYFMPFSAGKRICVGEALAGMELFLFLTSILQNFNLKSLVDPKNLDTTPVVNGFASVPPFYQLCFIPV
Chain of Cytochrome P450 1A2 (Homo sapiens) (P05177 whole entry, looked up): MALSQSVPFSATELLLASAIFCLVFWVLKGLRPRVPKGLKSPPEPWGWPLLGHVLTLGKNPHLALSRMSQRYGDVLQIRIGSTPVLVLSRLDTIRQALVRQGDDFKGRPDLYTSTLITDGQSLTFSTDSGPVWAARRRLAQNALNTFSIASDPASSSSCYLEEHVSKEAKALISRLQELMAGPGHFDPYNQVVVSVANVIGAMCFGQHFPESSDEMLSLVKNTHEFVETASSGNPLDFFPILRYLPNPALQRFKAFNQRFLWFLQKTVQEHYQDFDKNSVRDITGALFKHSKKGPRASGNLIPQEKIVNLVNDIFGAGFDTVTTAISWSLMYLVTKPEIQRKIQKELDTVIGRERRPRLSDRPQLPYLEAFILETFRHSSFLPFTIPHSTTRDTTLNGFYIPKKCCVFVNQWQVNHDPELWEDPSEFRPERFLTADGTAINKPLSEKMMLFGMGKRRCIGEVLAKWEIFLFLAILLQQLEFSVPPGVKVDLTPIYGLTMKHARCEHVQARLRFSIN
Chain of Cytochrome P450 2C19 (Homo sapiens) (P33261 whole entry, looked up): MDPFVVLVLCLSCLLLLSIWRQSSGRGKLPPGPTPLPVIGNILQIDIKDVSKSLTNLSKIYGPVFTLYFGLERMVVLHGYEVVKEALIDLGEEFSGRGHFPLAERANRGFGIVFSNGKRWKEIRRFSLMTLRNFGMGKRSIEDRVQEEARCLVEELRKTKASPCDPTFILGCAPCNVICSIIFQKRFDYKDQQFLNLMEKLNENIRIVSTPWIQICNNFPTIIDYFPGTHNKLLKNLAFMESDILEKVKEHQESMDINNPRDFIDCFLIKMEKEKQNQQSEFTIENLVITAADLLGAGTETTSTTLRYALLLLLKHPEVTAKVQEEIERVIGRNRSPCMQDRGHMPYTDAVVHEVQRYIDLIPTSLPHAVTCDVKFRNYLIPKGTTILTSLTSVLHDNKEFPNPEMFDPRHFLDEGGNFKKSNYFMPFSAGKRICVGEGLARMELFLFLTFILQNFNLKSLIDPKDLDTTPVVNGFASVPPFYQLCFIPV
Chain of Cytochrome P450 2D6 (Homo sapiens) (P10635 whole entry, looked up): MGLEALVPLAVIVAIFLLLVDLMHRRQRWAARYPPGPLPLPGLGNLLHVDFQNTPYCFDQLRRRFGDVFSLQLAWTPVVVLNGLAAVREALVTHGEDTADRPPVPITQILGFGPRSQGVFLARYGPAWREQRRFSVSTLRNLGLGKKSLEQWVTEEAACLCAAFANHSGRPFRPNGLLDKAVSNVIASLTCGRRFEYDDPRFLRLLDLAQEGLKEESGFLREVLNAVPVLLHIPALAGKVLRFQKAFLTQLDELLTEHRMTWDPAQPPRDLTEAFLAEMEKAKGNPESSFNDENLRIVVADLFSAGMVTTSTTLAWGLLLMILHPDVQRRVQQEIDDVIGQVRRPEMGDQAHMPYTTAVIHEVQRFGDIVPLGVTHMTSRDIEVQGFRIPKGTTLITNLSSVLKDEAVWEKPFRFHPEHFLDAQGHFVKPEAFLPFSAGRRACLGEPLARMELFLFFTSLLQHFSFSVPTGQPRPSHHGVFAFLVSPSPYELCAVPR
Chain of Cytochrome P450 3A4 (Homo sapiens) (P08684 whole entry, looked up): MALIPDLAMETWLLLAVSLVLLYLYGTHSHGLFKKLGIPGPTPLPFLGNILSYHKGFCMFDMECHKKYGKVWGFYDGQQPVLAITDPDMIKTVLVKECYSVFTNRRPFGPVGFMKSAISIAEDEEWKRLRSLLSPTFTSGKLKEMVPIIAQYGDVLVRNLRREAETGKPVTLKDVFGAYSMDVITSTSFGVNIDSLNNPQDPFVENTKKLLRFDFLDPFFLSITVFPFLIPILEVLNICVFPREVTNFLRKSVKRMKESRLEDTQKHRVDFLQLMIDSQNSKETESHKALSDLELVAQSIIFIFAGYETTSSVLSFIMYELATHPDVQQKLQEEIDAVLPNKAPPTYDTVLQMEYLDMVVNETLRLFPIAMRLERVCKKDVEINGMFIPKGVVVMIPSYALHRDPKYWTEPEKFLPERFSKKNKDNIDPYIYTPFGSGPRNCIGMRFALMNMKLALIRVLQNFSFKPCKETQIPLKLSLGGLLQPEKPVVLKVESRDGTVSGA

For `c1cc[n+]2c(c1)-c1cccc[n+]1CC2`, the Potency in experiment [1] is 13.3 µM (active); in experiment [11], 7.76 µM (active); in experiment [12], 9.77 µM (active); in experiment [14], 30.9 µM (active). For the same compound, the Potency result in experiment [2], in experiment [3], in experiment [4], in experiment [5], in experiment [6] and in [7] was “inactive” throughout. Besides, the Potency entry in experiment [8], in experiment [9], in experiment [10], in [13] and in experiment [15] was “inactive” throughout.

In the case of `CC(C)NCC(O)c1ccccc1Cl` (configuration not stated), the Potency result in experiment [1], in experiment [2], in experiment [3], in experiment [4], in [5] and in experiment [6] was “inactive” in each case. The Potency entry in experiment [17], in [7], in experiment [8], in experiment [9], in experiment [10] and in [12] was “inactive” throughout. Further, the Potency entry in experiment [13], in [14], in [15] and in experiment [18] was “inactive” each time. Moreover, the max activation in experiment [16] was 1.03% (inactive). The Potency in experiment [11] is 7.76 µM (active).

With `O=C(Nc1ccc(F)cc1F)c1cccnc1Oc1cccc(C(F)(F)F)c1`, the Potency result in [1], in experiment [2], in experiment [3], in [4], in experiment [5] and in experiment [7] was “inactive” each time. Also, the Potency entry in experiment [8], in experiment [9], in [10], in [11], in experiment [15] and in experiment [18] was “inactive” each time. Also, the results for the Potency in experiment [6] and in experiment [14] were 4.24 µM (active) and 7.81 µM (active), respectively.

Consider `Cc1ccc(C)c2ccccc12`, for which the Potency result in [1], in experiment [2], in [3], in experiment [4], in experiment [5] and in experiment [6] was “inactive” throughout. Moreover, the Potency result in experiment [7], in [8], in [9], in experiment [10], in experiment [11] and in [12] was “inactive” each time. The Potency entry in experiment [13], in [14], in experiment [15] and in experiment [18] was “inactive” each time.

Turning to `CC(=O)[O][Sn]([c]1ccccc1)([c]1ccccc1)[c]1ccccc1`, the Potency in experiment [1] is 0.306 µM (active); in [2], 0.306 µM (active); in experiment [3] it was 154 nM (active); in experiment [4] it was 0.122 µM (active); in experiment [5] it was 2.73 µM (active); in experiment [6], 0.243 µM (active). The Potency in experiment [11] was 0.2 µM (active); in [12], 5.03 µM (active); in experiment [13], 0.894 µM (active); in experiment [15], 1.1 µM (active); in experiment [18], 12.6 µM (active). For the same compound, the Potency result in experiment [7], in experiment [8], in experiment [9] and in experiment [10] was “inactive” each time.

Regarding `O=NN(CCO)CCO`, the Potency entry in [1], in experiment [2], in experiment [3], in [4], in experiment [5] and in experiment [6] was “inactive” in each case. Besides, the Potency entry in experiment [7], in experiment [8], in [9], in experiment [10], in experiment [11] and in experiment [13] was “inactive” in each case. In addition, the Potency result in experiment [14], in experiment [15] and in experiment [18] was “inactive” in each case. The Potency in [12] was 78.4 µM (active).

Take `[O]=[Cr][O][Cr]=[O]`: the Potency result in experiment [1], in [2], in experiment [3], in [4], in experiment [5] and in experiment [6] was “inactive” each time. In addition, the Potency entry in experiment [7], in experiment [8], in experiment [9], in experiment [10], in experiment [13] and in [15] was “inactive” in each case. The Potency in experiment [11] was 2.58 µM (active).

Turning to `CC(C)N(C(=O)CCl)c1ccccc1`, the Potency in experiment [1] was 27.3 µM (active); in experiment [3], 24.3 µM (active) and 27.3 µM (active); in experiment [5], 54.5 µM (active); in experiment [6], 48.6 µM (active) and inactive; in experiment [7], 63.3 µM (active); in experiment [9], 20 µM (active). Also, the Potency in experiment [12] was 39.9 µM (active). The Potency result in experiment [2], in [4], in [8], in experiment [10], in experiment [11] and in [14] was “inactive” in each case. Moreover, the Potency result in experiment [15] and in [18] was “inactive” in each case.

The values are drawn from PubChem BioAssay (Tox21).
